Assay results taken from the supplement of paper PMC12494721.
Counter-ions that a name gives are not always drawn.

Assays:
Details in all cases: incubation time: 27 h, anaerobic, 37 °C;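 for the amine columns active = adjusted P below 0.05 in both replicates with a change the same way and a mean fold change under 0.8 or over 1.25; inactive = the rest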
[1] = tested on: Clostridium sporogenes DSM 1664; assay: growth (OD595) fold change vs plate DMSO controls (fold change (ratio)); higher = more growth
How it was run: (§1)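 Growth is the fold change relative to the median of plate DMSO controls. Readings came from anaerobic mGAM cultures in 96-well plates grown for 27 h at 37 °C and read at 595 nm. They were blank-subtracted, corrected for compound background with 20 µM compound solutions in water, and converted to OD with a calibration factor of 5. Values are means of 2 biological replicates, and fold changes above 1.5 were set to NA.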

[2] = tested on: Escherichia coli IAI1; assay: as above
How it was run: as §1

[3] = tested on: Klebsiella aerogenes DSM 30053; assay: as above
How it was run: as §1

[4] = tested on: Ruminococcus gnavus DSM 108212; assay: as above
How it was run: as §1

[5] = tested on: Klebsiella aerogenes DSM 30053; assay: fold change of Histamine concentration vs plate DMSO controls (fold change (ratio)); higher = more amine produced, active = hit call of the paper (significant change in both replicates, either direction)
How it was run: (§2)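 Each value is the fold change relative to DMSO-only wells on the same plate. Four gut bacterial strains were grown anaerobically in mGAM at 37 °C for 27 h in 80 µL wells, starting at OD 0.1 before a 1:1 dilution, with compounds at 20 µM final (sweeteners 50 µM). Whole cultures were extracted with cold acetonitrile/methanol containing 0.1% formic acid, centrifuged, and amines were quantified by LC–triple-quadrupole MS (dynamic MRM) against external calibration curves with within-batch drift correction. Values are means of 2 biological replicates.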

[6] = tested on: Clostridium sporogenes DSM 1664; assay: fold change of Tryptamine concentration vs plate DMSO controls (fold change (ratio)); higher = more amine produced, active = hit call of the paper (significant change in both replicates, either direction)
How it was run: as §2

[7] = tested on: Ruminococcus gnavus DSM 108212; assay: as above
How it was run: as §2

[8] = tested on: Escherichia coli IAI1; assay: fold change of Putrescine concentration vs plate DMSO controls (fold change (ratio)); higher = more amine produced, active = hit call of the paper (significant change in both replicates, either direction)
How it was run: as §2

[9] = tested on: Klebsiella aerogenes DSM 30053; assay: as above
How it was run: as §2

[10] = tested on: Escherichia coli IAI1; assay: fold change of Cadaverine concentration vs plate DMSO controls (fold change (ratio)); higher = more amine produced, active = hit call of the paper (significant change in both replicates, either direction)
How it was run: as §2

[11] = tested on: Klebsiella aerogenes DSM 30053; assay: as above
How it was run: as §2

[12] = tested on: Ruminococcus gnavus DSM 108212; assay: fold change of 2-Phenylethylamine concentration vs plate DMSO controls (fold change (ratio)); higher = more amine produced, active = hit call of the paper (significant change in both replicates, either direction)
How it was run: as §2

SMILES | growth [1] | growth [2] | growth [3] | growth [4] | fold change of Histamine concentration [5] | fold change of Tryptamine concentration [6] | fold change of Tryptamine concentration [7] | fold change of Putrescine concentration [8] | fold change of Putrescine concentration [9] | fold change of Cadaverine concentration [10] | fold change of Cadaverine concentration [11] | fold change of 2-Phenylethylamine concentration [12]
CN(C)CCC[C@@]1(c2ccc(F)cc2)OCc2cc(C#N)ccc21 [Escitalopram oxalate] (20 µM) | 0.99 | 0.986 | 1.11 | 0.828 | 1.02 (inactive) | 0.971 (inactive) | 1.01 (inactive) | 1.01 (inactive) | 1.02 (inactive) | 0.993 (inactive) | 1.02 (inactive) | 0.965 (inactive)
N=C(N)c1ccc(OCCCCCOc2ccc(C(=N)N)cc2)cc1 [Pentamidine isethionate] (20 µM) | 1.15 | 1.05 | 0.985 | 1.35 | 0.984 (inactive) | 0.79 (inactive) | 0.365 (active) | 0.993 (inactive) | 0.914 (inactive) | 0.825 (inactive) | 1.01 (inactive) | 0.38 (active)
COCC(=O)Nc1c(I)c(C(=O)NCC(O)CO)c(I)c(C(=O)N(C)CC(O)CO)c1I (centres undefined) [Iopromide] (20 µM) | 1.27 | 1.02 | 1.06 | 1.02 | 1.01 (inactive) | 1.01 (inactive) | 1.11 (inactive) | 1.09 (inactive) | 0.975 (inactive) | 0.989 (inactive) | 1.02 (inactive) | 1.15 (inactive)
NC(=O)N1c2ccccc2C=Cc2ccccc21 [Carbamazepine] (20 µM) | 0.968 | 1.08 | 1.01 | 1.17 | 1.03 (inactive) | 0.973 (inactive) | 1.02 (inactive) | 1.03 (inactive) | 1 (inactive) | 1.04 (inactive) | 1.01 (inactive) | 0.987 (inactive)
O=C(O)Cc1csc(-c2ccc(Cl)cc2)n1 [Fenclozic acid] (20 µM) | 1.01 | 0.949 | 0.979 | 1.1 | 1.05 (inactive) | 1 (inactive) | 1.05 (inactive) | 1.01 (inactive) | 0.985 (inactive) | 0.986 (inactive) | 0.977 (inactive) | 1.1 (inactive)
C[C@]12CC[C@H]3C(=CCc4cc(O)ccc43)[C@@H]1CCC2=O [Equilin] (20 µM) | 0.994 | 0.964 | 0.954 | 1 | 1.01 (inactive) | 1.02 (inactive) | 0.996 (inactive) | 1.07 (inactive) | 0.996 (inactive) | 1.03 (inactive) | 0.978 (inactive) | 0.93 (inactive)
CN(C)c1cc(NC(=O)CNC(C)(C)C)c(O)c2c1C[C@H]1C[C@H]3[C@H](N(C)C)C(=O)C(C(N)=O)=C(O)[C@@]3(O)C(=O)C1=C2O [Tigecycline] (20 µM) | 0.926 | 1.12 | 1.18 | 1.19 | 0.865 (inactive) | 0.964 (inactive) | 1.08 (inactive) | 1.08 (inactive) | 0.991 (inactive) | 0.967 (inactive) | 1.03 (inactive) | 1.13 (inactive)
CN(C)/N=N/c1[nH]cnc1C(N)=O [Dacarbazine] (20 µM) | 0.822 | 1 | 1.06 | 1.02 | 0.954 (inactive) | 1 (inactive) | 1.01 (inactive) | 0.984 (inactive) | 1.01 (inactive) | 0.993 (inactive) | 1.02 (inactive) | 1.05 (inactive)
CC1(C)[C@@H](O[C@H]2O[C@H](C(=O)O)[C@@H](O)[C@H](O)[C@H]2O[C@@H]2O[C@H](C(=O)O)[C@@H](O)[C@H](O)[C@H]2O)CC[C@]2(C)[C@H]3C(=O)C=C4[C@@H]5C[C@@](C)(C(=O)O)CC[C@]5(C)CC[C@@]4(C)[C@]3(C)CC[C@@H]12 [Glycyrrhizic acid] (50 µM) | 0.971 | 0.995 | 1.07 | 1.07 | 0.865 (inactive) | 0.966 (inactive) | 1.05 (inactive) | 1.02 (inactive) | 0.992 (inactive) | 1.05 (inactive) | 1.03 (inactive) | 1.1 (inactive)
C[C@@H](O)[C@H]1C(=O)N2C(C(=O)O)=C(S[C@@H]3CN[C@H](C(=O)N(C)C)C3)[C@H](C)[C@H]12 [Meropenem] (20 µM) | 0 | 0.0127 | 0.316 | 0 | 0.214 (active) | 0.0316 (active) | 0.0446 (active) | 0.278 (active) | 0.605 (active) | 0.971 (inactive) | 1.11 (inactive) | 0.0459 (active)
CCCOc1ccc2[nH]c(NC(=O)OC)nc2c1 [Oxibendazol] (20 µM) | 0.862 | 0.999 | 0.972 | 0.869 | 1.04 (inactive) | 0.982 (inactive) | 1 (inactive) | 1 (inactive) | 1.02 (inactive) | 1 (inactive) | 0.987 (inactive) | 0.996 (inactive)
Clc1ccc(C(Cn2ccnc2)OCc2ccsc2Cl)c(Cl)c1 (centres undefined) [Tioconazole] (20 µM) | 1.21 | 0.866 | 0.838 | 0.0103 | 1.05 (inactive) | 0.957 (inactive) | 0.26 (active) | 1.01 (inactive) | 1.01 (inactive) | 0.982 (inactive) | 0.997 (inactive) | 0.275 (active)
O=C1O[C@H]([C@@H](O)CO)C(O)=C1O [Ascorbic acid] (20 µM) | 1.01 | 1.03 | 0.981 | 0.975 | 1.08 (inactive) | 1.05 (inactive) | 1.06 (inactive) | 1.01 (inactive) | 0.978 (inactive) | 1.03 (inactive) | 1.04 (inactive) | 1.03 (inactive)
Cc1c(O)c(=O)ccn1C [Deferiprone] (20 µM) | 1 | 0.999 | 1.04 | 1.06 | 1.03 (inactive) | 1.05 (inactive) | 1.02 (inactive) | 1 (inactive) | 1.01 (inactive) | 1.03 (inactive) | 0.999 (inactive) | 1 (inactive)
c1ccc(CN(CC2=NCCN2)c2ccccc2)cc1 [Antazoline hydrochloride] (20 µM) | 0.903 | 0.968 | 0.958 | 0.834 | 1.06 (inactive) | 0.965 (inactive) | 1.06 (inactive) | 0.929 (inactive) | 1.01 (inactive) | 1.07 (inactive) | 0.998 (inactive) | 1.08 (inactive)
CC1(C)S[C@@H]2[C@H](NC(=O)[C@H](N)c3ccc(O)cc3)C(=O)N2[C@H]1C(=O)O [Amoxicillin] (20 µM) | 0 | 0.796 | 0.828 | 0.198 | 1.1 (inactive) | 0.0237 (active) | 0.0355 (active) | 3.1 (active) | 1.05 (inactive) | 1.41 (inactive) | 1.06 (inactive) | 0.0375 (active)
N=C(N)NCc1cccc(I)c1 [Iobenguane sulfate] (20 µM) | 0.944 | 0.983 | 0.971 | 0.721 | 0.89 (inactive) | 1 (inactive) | 1.08 (inactive) | 0.949 (inactive) | 0.914 (inactive) | 1.04 (inactive) | 1.1 (inactive) | 1.09 (inactive)
NC12CC3CC(CC(C3)C1)C2 [Adamantamine fumarate] (20 µM) | 0.99 | 1.02 | 0.991 | 0.942 | 0.988 (inactive) | 0.971 (inactive) | 1.09 (inactive) | 0.924 (inactive) | 0.993 (inactive) | 1.03 (inactive) | 1.09 (inactive) | 1.23 (inactive)
CCCSc1ccc2[nH]c(NC(=O)OC)nc2c1 [Albendazole] (20 µM) | 0.989 | 1.01 | 1.05 | 0.661 | 1.09 (inactive) | 0.961 (inactive) | 1.07 (inactive) | 1.01 (inactive) | 1.02 (inactive) | 0.982 (inactive) | 1.01 (inactive) | 1.13 (inactive)
CC(=O)[C@H]1CC[C@H]2[C@@H]3CC=C4C[C@@H](O)CC[C@]4(C)[C@H]3CC[C@]12C [Pregnenolone] (20 µM) | 1.1 | 1.07 | 1 | 0.993 | 1.06 (inactive) | 1.04 (inactive) | 0.998 (inactive) | 1.03 (inactive) | 1.02 (inactive) | 0.968 (inactive) | 0.994 (inactive) | 1 (inactive)
CN1CCN(C(c2ccccc2)c2ccccc2)CC1 [Cyclizine hydrochloride] (20 µM) | 0.981 | 0.984 | 0.972 | 1.16 | 1.07 (inactive) | 0.968 (inactive) | 0.996 (inactive) | 1 (inactive) | 1 (inactive) | 1.02 (inactive) | 0.987 (inactive) | 1.03 (inactive)
CC[C@H]1OC(=O)[C@H](C)[C@@H](O[C@H]2C[C@@](C)(OC)[C@@H](O)[C@H](C)O2)[C@H](C)[C@@H](O[C@@H]2O[C@H](C)C[C@H](N(C)C)[C@H]2O)[C@](C)(OC)C[C@@H](C)C(=O)[C@H](C)[C@@H](O)[C@]1(C)O [Clarithromycin] (20 µM) | 0 | 0.665 | 0.941 | 0.257 | 0.636 (inactive) | 0.0515 (active) | 0.11 (active) | 0.434 (inactive) | 0.888 (inactive) | 0.944 (inactive) | 1.03 (inactive) | 0.118 (active)
